Shiga toxin inh: inhibitors of Shiga toxin in Vero cells. inhibition, % at 38.7 µM. 9.2% of 290,000 active. Vero cells, Shiga toxin protein synthesis inhibition reporter. AID 2315; in the data active means inhibition mostly above about 28%, no sharp cut-off; inactive means mostly below about 43%; further: 0% is about no effect
RE007 growth inh: less growth of the S. pombe RE007 Vpr strain | 0.21% of 360,000 active | S. pombe RE007 Vpr strain, BacTiter-Glo ATP luminescence, 24 h | Potency, µM (doses to about 92.2 µM), inactives show at the top dose activity change, negative = less growth, most hits filed as inhibitors; active means well fitted falling curve with a large enough effect; inconclusive means small, poorly fitted or top-dose-only effect; inactive means no such curve, though single readings can be large or run the other way; further: potency means the concentration at half of the fitted maximal effect; on the % scale 0 is the no-effect control and ±100 the full control effect; nearly all actives have a fitted effect of over 50% in size
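Fission yeast RE007 carrying one integrated HIV-1 vpr copy, seeded at OD 0.01 in PMG+AL medium with 23 nL pinned compound. Grown 24 h at 30 degrees; viability read by BacTiter-Glo luminescence after 5 min.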
Tb PYK inh: inhibitors of Trypanosoma brucei pyruvate kinase; Potency, µM (highest dose often 76.8 µM), without a hit: at the top dose activity, negative = inhibition, hits mostly inhibitors; 0.12% of 410,000 active; TbPYK enzyme, Kinase-Glo Plus ATP luminescence, 45 min; further: potency means the concentration at half of the fitted maximal effect; on the % scale 0 is the no-effect control and ±100 the full control effect; nearly all actives have a fitted effect of over 50% in size
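Enzyme and substrate buffer are dispensed first and compound is pin-transferred. ADP at 130 uM final then starts the reaction, which runs 45 min at room temperature. Detection reagent is added for 10 min before luminescence is imaged.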
Cycloheximide cs: affects cycloheximide protein synthesis inhibition readout, counter-screen | cell reporter, cycloheximide protein synthesis inhibition counterscreen | max response, % | 12% of 300,000 active | AID 2314; in the data active means max response mostly above about 13%, no sharp cut-off; inactive means mostly below about 14%; further: read at 38.3 µM for the half of the compounds with a filed dose; 0% is about no effect
LmPK inhibitor: blocks Leishmania mexicana pyruvate kinase activity; 0.37% of 290,000 active; Q27686; Potency, µM (highest dose often 57.5 µM), for inactives: top-dose activity change, negative = inhibition, usual class: inhibitors; purified LmPK, Kinase-Glo ATP luminescence, 1 h; AID 1721; further: potency means the concentration at half of the fitted maximal effect; on the % scale 0 is the no-effect control and ±100 the full control effect
Target sequence (Q27686 whole entry, looked up): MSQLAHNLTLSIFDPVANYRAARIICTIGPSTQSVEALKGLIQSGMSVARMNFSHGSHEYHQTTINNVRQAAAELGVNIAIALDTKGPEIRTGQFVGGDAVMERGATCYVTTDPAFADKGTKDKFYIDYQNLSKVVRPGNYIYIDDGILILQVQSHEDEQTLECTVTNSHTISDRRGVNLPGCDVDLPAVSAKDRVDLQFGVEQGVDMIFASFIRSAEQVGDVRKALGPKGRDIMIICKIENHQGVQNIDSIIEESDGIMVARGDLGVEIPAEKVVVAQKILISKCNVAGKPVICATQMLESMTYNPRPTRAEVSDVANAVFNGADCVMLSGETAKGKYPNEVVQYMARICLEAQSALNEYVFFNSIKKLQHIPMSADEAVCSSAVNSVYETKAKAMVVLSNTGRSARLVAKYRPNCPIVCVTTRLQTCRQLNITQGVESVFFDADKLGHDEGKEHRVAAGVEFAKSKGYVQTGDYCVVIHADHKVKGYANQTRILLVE
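qHTS format; LmPK 0.1 nM; substrates PEP 0.5 mM and ADP 0.1 mM. One-hour room-temperature incubation, then coupled luciferase luminescence; 0.5 nM enzyme wells mark activation.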
Giardia FBPA inh: inhibitors of Giardia lamblia fructose-1,6-bisphosphate aldolase; A8B2U2; purified Giardia FBPA; Potency, µM (top dose mostly 59.6 µM), for inactives: top-dose activity, negative = inhibition, hits mostly inhibitors; 0.71% of 290,000 active; further: potency means the concentration at half of the fitted maximal effect; on the % scale 0 is the no-effect control and ±100 the full control effect; nearly all actives have a fitted effect of over 55% in size
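40 nM FBPA preincubated 10 min at RT with compound (up to 57.5 uM final), then substrate plus GAPDH/TPI/NAD/arsenate coupling and diaphorase/resazurin added. Fluorescence read after 20 min at RT, 525/598 nm.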
Numbers without * were called inactive; ? = inconclusive; . = no result shown; [ ] = dose if it differs, or a comment. Shown is part of a subset that was picked to be rich in hits. Unless noted, the call rests on the fitted dose curve; in most records, active means well fitted curve in the direction sought with a large enough effect; inconclusive means small, poorly fitted or top-dose-only effect, or another doubt; inactive means no such curve, though single readings can be large; an effect the other way counts as inactive or inconclusive.

SMILES | Shiga toxin inh | RE007 growth inh | Tb PYK inh | Cycloheximide cs | LmPK inhibitor | Giardia FBPA inh
CCCOC(=O)c1cc(NC(=O)/C=C/c2ccccc2)ccc1O | 74* | . | . | 17* | 15% | -8%
Cc1c(C(=O)N2CCC(C)CC2)c(S(=O)(=O)Nc2ccc(OC(F)(F)F)cc2)c(C)n1C | . | . | -8% | . | . | .
COc1ccc(N2CCN(C(=O)C(C)n3nc(C)c4sc5ccccc5c4c3=O)CC2)cc1 (configuration not stated) | . | . | -1% | . | . | .
O=C(Nc1cccc2ccccc12)c1ccccc1Cl | 5 | -5% | -2% | 6 | -7% | 0%
Cc1sc2nc3ccc(N4CCCCC4)nn3c(=O)c2c1C | 68* | 27% | -20% | 30* | -4% | -14%
COc1ccc(Cn2c(=O)n(-c3ccc(F)c(Cl)c3)c(=O)c3c2c2cc(OC)ccc2n3C)cc1 | . | . | -3% | . | . | .
CS(=O)(=O)N1CCc2cc(C(=O)OCC(=O)c3ccccc3)ccc21 | 49 | 9% | -1% | 23* | 7% | 0%
O=C(Nc1ccc(Cl)cc1)c1ccc2c(c1)OCO2 | 49* | -1% | -8% | 30* | -8% | -6%
Cc1ccc(/C=C/c2onc(C)c2S(=O)(=O)N2CCC(C(=O)N3CCN(c4cccc(C)c4)C(C)C3)CC2)cc1 (configuration not stated) | . | . | 0% | . | . | .
Cc1ccc(/C(N)=N/OC(=O)N2CCOCC2)cc1 | 16 | -1% | -3% | 22* | -2% | 7%
Cc1c(C(=O)c2ccccc2)oc2ccc3ccccc3c12 | 106* | -6% | -2% | 51* | 1% | 5%
Cc1c(Cl)cccc1NC(=O)C(C)n1c(=O)cc(C)c2c(C)nn(-c3ccccc3)c21 (configuration not stated) | . | . | -1% | . | . | .
Cc1cc(C)n(CCNC(=O)c2cc(COc3ccc(F)cc3Cl)on2)n1 | 3 | -12% | 3% | 4 | 1% | 0%
COc1ccc(C(=O)c2cn(Cc3ccc(F)cc3)c3ccc(C)cc3c2=O)cc1 | . | . | -2% | . | . | .
COc1ccc(-c2cccc(C(=O)N3CCOCC3)c2)cc1 | 57* | 17% | -2% | 30* | -1% | 5%
Cc1ccc(C2CCN(C(=O)Nc3ccc(Cl)cc3)C2)cc1 (configuration not stated) | . | . | 2% | . | . | .
COc1ccc(C)cc1NC(=O)CSc1ccc(-c2ccccn2)nn1 | 20 | -19% | -7% | 11* | -2% | .
CN(C(=O)COc1cc(C(F)(F)F)nn1C)c1ccccc1 | 15 | 17% | 5% | -2 | 4% | 2%
Cc1noc(C)c1CCC(=O)N1CCCC(CCC(=O)NCc2ccccc2F)C1 (configuration not stated) | -6 | -3% | -6% | -2 | -7% | 4%
CCOC(=O)c1cnc2cc(-c3ccc(Cl)cc3)nn2c1-c1ccccc1 | . | . | -1% | . | . | .
COc1ccccc1NC(=O)CCCOc1cc(=O)n(C)c2ccccc12 | . | . | -6% | . | . | .
CCc1noc(-c2ccc(NCc3ccccc3)c([N+](=O)[O-])c2)n1 | . | . | -1% | . | . | .
N#C/C(=C(/O)c1ccc(-c2cccc([N+](=O)[O-])c2)o1)c1nc2ccccc2s1 | 53* | -23% | 1% | 21 | -15% | -1%
NCCNC(=O)c1c(NC(=O)c2ccccc2)sc2c1CCCC2 | 46 | 14% | -10% | 24* | -2% | -9%
O=C(CNC(=O)c1cccs1)NCC(=O)OCc1c(F)cccc1Cl | -6 | -1% | -9% | -3 | 2% | 2%
SMILES | Shiga toxin inh | RE007 growth inh | Tb PYK inh | Cycloheximide cs | LmPK inhibitor | Giardia FBPA inh
CCOc1ccc(C(=O)Nc2nc(-c3ccc(Br)cc3)ns2)cc1 | . | . | 15% | . | . | .
Fc1ccc(N2CCN(C3=Nc4cccc5cccc3c45)CC2)cc1 | 74* | 1% | -3% | 24* | 3% | -8%
O=C(Nc1cccnc1)c1sc(Nc2ccccc2F)nc1-c1ccccc1 | 40 | 15% | 2% | -7 | 1% | 5%
O=C(Nc1ccc2nc(N3CCOCC3)sc2c1)c1ccccc1 | . | -11% | -6% | . | . | .
O=C(CCNC(=O)C1CCN(S(=O)(=O)c2ccccc2)CC1)Nc1cccc(C(F)(F)F)c1 | 20 | 6% | 0% | 16* | -11% | .
O=C(CNC(=O)c1ccco1)Nc1ccc(Br)cc1 | 61* | -8% | 5% | 45* | 1% | -13%
COc1cccc(OCc2cc(C(=O)N3C[C@H]4C[C@@H](C3)c3cccc(=O)n3C4)no2)c1 | 52* | 5% | -4% | 60* | 0% | -15%
O=C(O)c1cc(-c2ccc(Cl)s2)nc2ccccc12 | 54* | -8% | -15% | 14 | 5% | -7%
CCn1c(-c2ccccc2)c[nH]c1=S | -20 | 11% | ? | -3 | 14µM* | -7%
COc1ccc(-c2[nH]ncc2CN2CCCC(C(=O)c3ccc(OC)cc3OC)C2)cc1 (configuration not stated) | -13 | -1% | -2% | -3 | 9% | 2%
O=C(c1cccs1)N1CCC(c2ccccc2)C1 (configuration not stated) | 97* | -9% | 1% | 41* | -7% | 6%
CCc1ccccc1NC(=O)N1CCCC(CCC(=O)N(C)CCc2ccccn2)C1 (configuration not stated) | -3 | 7% | 2% | -1 | -3% | 2%
CCCOc1ccc(NC(=O)CC2C(=O)N(c3ccc(C)cc3)C(=O)N2C2CCCC2)cc1 (configuration not stated) | . | . | 3% | . | . | .
CCOc1cc(CNc2ccc3c(c2)CCC3)ccc1OC | 66 | . | . | 35* | 7% | -28%
COc1cccc(CCc2ccccc2OCC[C@@H]2C[C@@H](O)CN2C)c1 | . | . | . | . | . | -12%
Cc1cc(C)c2nc(N3CCCC(C(=O)NCc4ccccc4F)C3)sc2c1 (configuration not stated) | . | . | 1% | . | . | .
CCc1ccc(NC(=O)C2CCN(S(=O)(=O)c3cccs3)CC2)cc1 | 21 | 10% | 6% | 6 | -1% | 2%
CCC/C(C)=N/NC(=O)c1ccccc1O | 105* | -10% | -1% | 27* | -3% | -1%
CC(C)Oc1ccc(CNC(=O)c2cnc3sc(N4CCCC4)nn3c2=O)cc1 | . | . | -9% | . | . | .
O=C(Cc1ccccc1[N+](=O)[O-])NCCSCc1c(F)cccc1Cl | 40 | 1% | 1% | 40* | 2% | 0%
CN1C(=O)NC(c2cccc(O)c2)C(C(=O)c2cccs2)C1(O)C(F)(F)F (configuration not stated) | 85* | -13% | 2% | 57* | -1% | 10%
Cc1c(C(=O)OCC(=O)N2C(C)CCCC2C)oc2ccccc12 (configuration not stated) | 96* | -8% | -8% | 50* | 1% | .
Clc1cccc(N2CCN(c3c4c(nc5nncn35)CCC4)CC2)c1 | . | . | 2% | . | . | .

Bioassay records as filed in PubChem.
